This is an account of results in PubChem BioAssay (NCATS).

Assay [1] in a line: qHTS profiling of the MIPE4 collection as inhibitors of Plasmodium falciparum (DD2) proliferation (AID 743345; call rule not given here). The conditions noted are these: P. falciparum Dd2 in erythrocytes, SYBR Green DNA, 72 h; at 28.5 µM (top of the series) unless noted. In short, it runs like this:
(§1)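 Erythrocytes infected with P. falciparum (0.3% parasitemia, 2.5% hematocrit) incubated with compounds 72 h at 37 C, 5% CO2. Lysis with saponin/Triton buffer containing SYBR Green I, overnight at room temperature in the dark; DNA fluorescence (485/535 nm) normalised to 0.29 uM artemisinin and DMSO.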
In general terms: Quantitative high-throughput screening tests each substance at several concentrations.

A short description of assay [2]: qHTS profiling of the MIPE4 collection as inhibitors of Plasmodium falciparum (DD2) proliferation (Rep 2) (AID 743346; call rule not given here). The note with it: P. falciparum Dd2 in erythrocytes, SYBR Green DNA, 72 h; at 28.5 µM (top of the series) unless noted. In short, it runs like this:
as §1

Assay [3] can be described thus: qHTS profiling of the MIPE4 collection as inhibitors of Plasmodium falciparum (HB3) proliferation (AID 743347; call rule not given here;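 also: plate controls were DMSO vehicle wells for no effect and artemisinin wells for full effect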). The note with it: P. falciparum HB3 in erythrocytes, SYBR Green DNA, 72 h; at 28.5 µM (top of the series) unless noted. An outline of the steps: as §1
A short description of assay [4]: High-throughput drug toxicity screening in the BPDCN cell line Gen2.2 (AID 1224824; call rule not given here;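 also: cells exposed to compounds for 48 h before reading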). The conditions noted are these: Gen2.2 BPDCN cells; at 45.8 µM (top of the series) unless noted. An outline of the steps:
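CellTiter-Glo luminescence read after 48 h compound exposure at 37 C defines viability; percent activity set with DMSO as 100% and bortezomib (9.2 uM final) as 0%. 500 exponentially growing cells per well, RPMI plus 10% FBS.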

A short description of assay [5]: High-throughput drug toxicity screening in the BPDCN cell line Cal-1 (AID 1224825; call rule not given here). The conditions noted are these: Cal-1 BPDCN cell viability, qHTS; at 45.8 µM (top of the series) unless noted. In short, it runs like this: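 Cal-1 cells, 500 per well in phenol-red-free RPMI with 10% FBS, exposed to compounds for 48 hours at 37C, 5% CO2. Viability read by CellTiter-Glo luminescence; percent activity normalized to DMSO (100%) and 9.2 uM bortezomib final (0%).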

Assay [6] can be described thus: qHTS assay for measurement of the activity of small molecule inhibitors on Zika virus induced Caspase-3 activity in human iPSC derived neural progenitor cells (hNPCs) (AID 1224857). Also: % of control where 0% means no effect; nearly all actives have a fitted effect of over 65% in size. In short, it runs like this:
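Cells were plated at 350 per well and grown 16 to 20 hours. Compound pretreatment lasted one hour, after which ZIKV (2 FFU/cell) was added for 6 hours. Percent inhibition was normalized between uninfected and infected controls.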

Assay [7] can be described thus: qHTS assay for measurement of the activity of small molecule inhibitors on Zika virus induced Caspase-3 activity in human astrocytoma cells (AID 1224859).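 Also: plate controls were ZIKV-infected untreated cells for no effect and uninfected cells for full effect.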 An outline of the steps:
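Percent inhibition of virus-induced caspase-3/7 signal is calculated against uninfected and ZIKV-infected control cells. Cells are SNB-19, infected at 2 FFU/cell for 6 h after 1 h compound exposure.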

Assay [8] in a line: qHTS Screen of the MIPE 4.0 Collection Against Ewings Sarcoma (RDES) (AID 1259252). Also: nearly all actives have a fitted effect of over 35% in size. Also: potency is read from the fitted curve at half-maximal effect. In short, it runs like this:
(§2)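 Viability screen: 48 h incubation at 37C, 95% humidity, 5% CO2 with serially titrated compound, followed by CellTiter-Glo readout.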

The nature of assay [9]: qHTS Screen of the MIPE 4.0 Collection Against Ewings Sarcoma (TC71) (AID 1259253). Also: nearly all actives have a fitted effect of over 40% in size. Also: potency is read from the fitted curve at half-maximal effect. An outline of the steps:
as §2

Assay [10] can be described thus: qHTS Screen of the MIPE 4.0 Collection Against Ewings Sarcoma (EW8) (AID 1259255). Also: nearly all actives have a fitted effect of over 35% in size. Also: potency is read from the fitted curve at half-maximal effect.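 As to viability: 100% = DMSO-treated cells and 0% = medium-only wells without cells.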 An outline of the steps: as §2

“And” between values parts separate entries of the source, which are not always exact repeats. Equal values may be shown once. Inconclusive results are not listed. The source made the active and inactive calls. Unless noted, calls follow the shape of the dose curve; as a rule, active = well fitted inhibition curve with a large enough effect; inconclusive = small, poorly fitted or top-dose-only effect; inactive = no such curve, though single readings can be large or run the other way.

Take `CCc1c(O)cc(O)c(C(=O)c2ccc(OCCN3CCOCC3)c(OC)c2)c1CC(=O)N(CCOC)CCOC`: the parasite growth remaining, % of DMSO control (lower = more inhibition) in [1] worked out at 12.7%. Moreover, the parasite growth, % of control (lower = inhibition) in assay [2] amounted to 11.6%. Also, in assay [3], the growth, % of control was found to be 7.26%. In addition, in assay [4], the cell viability, % of control (lower = more cytotoxic) stood at 4.9%. Besides, in assay [5], the viability (% of control) is 16.5%. The Potency result in assay [6] and in assay [7] was “inactive” each time. Further, the Potency in assay [8] was 0.662 µM (active); in assay [9], 2.35 µM (active); in [10] it was 1.05 µM (active).
On to `COc1ccc(Nc2cc(-c3cnc(N)nc3)nc(N3CCOCC3)n2)cn1`, for which the parasite growth remaining, % of DMSO control (lower = more inhibition) in assay [1] is 11.1%. Besides, the parasite growth, % of control (lower = inhibition) in assay [2] was determined as 27.1%. For the same compound, the growth, % of control in assay [3] came to 6.14%. In assay [4], the cell viability, % of control (lower = more cytotoxic) is 28.9%. The viability (% of control) in assay [5] came out at 25.7%. Further, the Potency entry in assay [6] and in assay [7] was “inactive” in each case. Moreover, the results for the Potency in [8], in [9] and in assay [10] were 5.9 µM (active), 14.8 µM (active) and 11.8 µM (active), respectively.
For `N#Cc1c(C2CCNCC2)cc(-c2c(O)cccc2OCC2CC2)nc1N`, in assay [1], the parasite growth remaining, % of DMSO control (lower = more inhibition) amounted to 12.3%. Moreover, the parasite growth, % of control (lower = inhibition) in assay [2] worked out at 15.7%. This compound also returned a growth, % of control in assay [3] of 5.66%. Moreover, in assay [4], the cell viability, % of control (lower = more cytotoxic) was 7.25%. For the same compound, the viability (% of control) in [5] came out at 5.17%. Moreover, the Potency entry in [6] and in assay [7] was “inactive” in each case. Further, the Potency is 14.8 µM (active) in assay [8], 10.5 µM (active) in assay [9] and 14.8 µM (active) in assay [10].
`CCN(C(=O)c1c(O)c2c(Cl)cccc2n(C)c1=O)c1ccccc1`: the parasite growth remaining, % of DMSO control (lower = more inhibition) in assay [1] turned out to be 108%. Further, the parasite growth, % of control (lower = inhibition) in [2] came to 78.3%. The compound also registered a growth, % of control in assay [3] of 102%. Also, the cell viability, % of control (lower = more cytotoxic) in assay [4] worked out at 112%. The viability (% of control) in assay [5] was 20.2%. In addition, the Potency result in assay [6], in assay [7], in assay [8], in [9] and in assay [10] was “inactive” each time.
For `O=[N+]([O-])c1cn2c(n1)OC[C@@H](OCc1ccc(OC(F)(F)F)cc1)C2`, the parasite growth remaining, % of DMSO control (lower = more inhibition) in assay [1] was 99.7% and 101%. Moreover, the parasite growth, % of control (lower = inhibition) in assay [2] is 155% and 70.1%. Besides, in assay [3], the growth, % of control is 98.1% and 86.3%. Besides, the cell viability, % of control (lower = more cytotoxic) in assay [4] was 110%. Besides, the viability (% of control) in [5] worked out at 105%. The Potency result in assay [6] and in assay [7] was “inactive” each time. Moreover, the Potency in [8] is 3.32 µM (active); in assay [9], 3.72 µM (active); in assay [10] it was 9.35 µM (active).
As for `COc1cccc2c1C(=O)c1c(O)c3c(c(O)c1C2=O)C[C@@](O)(C(=O)CO)C[C@H]3O[C@H]1C[C@H](N)[C@H](O)[C@H](C)O1`, the parasite growth remaining, % of DMSO control (lower = more inhibition) in assay [1] is 5.82%. The parasite growth, % of control (lower = inhibition) in [2] amounted to 5.25%. The growth, % of control in [3] was found to be 1.64%. Also, the cell viability, % of control (lower = more cytotoxic) in assay [4] was determined as 6.45%. Further, the viability (% of control) in assay [5] was 4.57%. In addition, the Potency result in assay [6] and in assay [7] was “inactive” each time. The Potency in assay [8] is 0.187 µM (active); in [9], 0.0743 µM (active); in [10], 0.0264 µM (active).
On to `CCc1nc(-c2cccc(C)c2)c(-c2ccnc(NC(=O)c3ccccc3)c2)s1`, for which the parasite growth remaining, % of DMSO control (lower = more inhibition) in assay [1] was 47.6%. Also, in assay [2], the parasite growth, % of control (lower = inhibition) is 49.3%. The growth, % of control in [3] is 29.7%. For the same compound, the cell viability, % of control (lower = more cytotoxic) in [4] was 229%. Also, the viability (% of control) in assay [5] was 25.7%. Also, the Potency entry in assay [6] and in assay [7] was “inactive” throughout. The results for the Potency in [8], in assay [9] and in assay [10] were 14.8 µM (active), 18.7 µM (active) and 20.9 µM (active), respectively.
On to `C[C@H](NCc1ccc(OCc2cccc(F)c2)cc1)C(N)=O`, for which the parasite growth remaining, % of DMSO control (lower = more inhibition) in assay [1] is 6.14%. Besides, the parasite growth, % of control (lower = inhibition) in [2] is 12.8%. This compound also came in with a growth, % of control in assay [3] of 3.17%. Also, in [4], the cell viability, % of control (lower = more cytotoxic) was determined as 13.6%. Further, the viability (% of control) in assay [5] was found to be 4.81%. In addition, the Potency result in assay [6] and in assay [7] was “inactive” each time. Besides, the Potency in assay [8] was 14.8 µM (active); in [9], 14.8 µM (active); in assay [10], 8.33 µM (active).
For the compound `O=C(O)CCCCCC(=O)NN=C1CCCC1`, the parasite growth remaining, % of DMSO control (lower = more inhibition) in [1] was determined as 100%. Further, the parasite growth, % of control (lower = inhibition) in [2] was 194%. Moreover, the growth, % of control in [3] amounted to 101%. In [4], the cell viability, % of control (lower = more cytotoxic) turned out to be 141%. The viability (% of control) in assay [5] is 105%. In addition, the Potency result in [6], in assay [7], in [8], in assay [9] and in assay [10] was “inactive” each time.
Turning to `COc1cccc2c1C(=O)c1c(O)c3c(c(O)c1C2=O)C[C@@](O)(C(C)=O)C[C@H]3O[C@H]1C[C@H](N)[C@H](O)[C@H](C)O1`, the parasite growth remaining, % of DMSO control (lower = more inhibition) in assay [1] turned out to be 5.82%. The parasite growth, % of control (lower = inhibition) in [2] was found to be 6.6%. Moreover, the growth, % of control in assay [3] amounted to 6.78%. Moreover, the cell viability, % of control (lower = more cytotoxic) in assay [4] amounted to 3.75%. In assay [5], the viability (% of control) was 3.72%. The Potency result in [6] and in assay [7] was “inactive” each time. Also, the Potency in assay [8] was 0.0418 µM (active); in assay [9], 0.0662 µM (active); in [10], 0.0526 µM (active).
In the case of `COc1ccc(Nc2nccc(NCCO)n2)cc1`, in assay [1], the parasite growth remaining, % of DMSO control (lower = more inhibition) was 94.8%. In assay [2], the parasite growth, % of control (lower = inhibition) stood at 83.3%. Besides, in assay [3], the growth, % of control was 87.1%. For the same compound, the cell viability, % of control (lower = more cytotoxic) in [4] was 195%. Also, in assay [5], the viability (% of control) is 111%. For the same compound, the Potency result in [6], in assay [7], in [8], in [9] and in [10] was “inactive” each time.
`O=c1ccn([C@@H]2O[C@H](CO)[C@H](O)[C@@H]2F)c(=O)[nH]1`: the parasite growth remaining, % of DMSO control (lower = more inhibition) in assay [1] amounted to 100%. In addition, in [2], the parasite growth, % of control (lower = inhibition) came out at 107%. This compound also came in with a growth, % of control in assay [3] of 645%. In addition, the cell viability, % of control (lower = more cytotoxic) in assay [4] worked out at 191%. For the same compound, the viability (% of control) in [5] came out at 119%. Further, the Potency result in [6] and in assay [7] was “inactive” each time. Moreover, the values for the Potency in assay [8], in assay [9] and in assay [10] were 3.72 µM (active), 3.32 µM (active) and 26.4 µM (active), respectively.
With `CC(=O)SCC(Cc1ccccc1)C(=O)NCC(=O)OCc1ccccc1` (stereo not given), in assay [1], the parasite growth remaining, % of DMSO control (lower = more inhibition) stood at 97.5%. For the same compound, the parasite growth, % of control (lower = inhibition) in assay [2] turned out to be 60.4%. In addition, in assay [3], the growth, % of control worked out at 65.1%. In addition, the cell viability, % of control (lower = more cytotoxic) in assay [4] was determined as 5.18%. Besides, in [5], the viability (% of control) came to 4.75%. Further, the Potency result in assay [6] and in [7] was “inactive” each time. Also, the Potency in assay [8] is 0.59 µM (active); in assay [9], 0.833 µM (active); in assay [10] it was 1.05 µM (active).
